# PubChem BioAssay AID504848 (National Center for Advancing Translational Sciences (NCATS), 2011)
# Out of some 2,300 compounds screened, about 1,400 (61%) were called active. Not shown: some 29% with an inconclusive outcome. Calls come from the whole dose curve; as a rule, active = well fitted inhibition curve with a large enough effect; inconclusive = small, poorly fitted or top-dose-only effect, or effect the other way; inactive = no such curve, though single readings can be large or run the other way. So high a share suggests a set chosen from earlier hits. Some of the results follow.
# Test: Confirmation screen for delayed death inhibitors of the malarial parasite plastid, 96 hour incubation; note: nearly all actives have a fitted effect of over 60% in size
# Details: P. falciparum luciferase growth in erythrocytes; series mostly up to 28.7 µM
# Source text: The goal of this screen is to discover new antimalarial compounds that act by inhibiting the development of the apicoplast in the malarial parasite Plasmodium falciparum. The biochemical processes that make this organelle essential for erythrocytic stage parasites are not well understood. However, antibiotics, such as azithromycin and tetracycline, which target the apicoplast translational machinery, have a potent antimalarial effect. […] We have developed a cell-based assay that measures parasite growth based on the expression of an integrated copy of a firefly luciferase reporter. To detect small molecules that cause this "delayed death phenotype, erythrocytes infected with the luciferase-expressing parasites were incubated with compounds for either one or two generations, corresponding to 48 and 96 hours, respectively. Compounds that inhibit parasite growth in the second generation, but not the first, should be enriched in antimalarials that target the apicoplast. Growth inhibition is detected by a decrease in luciferase activity. MLPCN Grant: R21 NS059500 Assay Provider: David Fidock and Eric Ekland, Columbia University Keywords: NIH Roadmap, MLPCN, MLI, MLSMR, qHTS, NCGC, qHTS, malaria, luciferase, viability
# Four microliters of culture medium (RPMI 1640 with 0.5% w/v Albumax (GIBCO), 24 mM sodium bicarbonate and 10 ug/mL gentamycin) were dispensed by a Multi-drop Combi into white solid 1536-well plates (Grenier) and 23 nL compound was added by a pin tool. Four microliters of infected erythrocytes (2% hematocrit, 0.1% parasitemia final concentration) in culture medium were dispensed and the plates incubated for 96 hours at 37 C in 5% CO2. Two microliters of luciferase detection reagent was added and luminescence was detected by a ViewLux (PerkinElmer) reader
# Potency is the fitted concentration of half-maximal effect.
row,SMILES,Potency
1,Fc1cccc(CNc2ncnc3ccc(-c4ccc5c(c4)OCO5)cc23)c1,4.47 µM (active)
2,COc1ccccc1-n1nnnc1S(=O)(=O)Cc1ccc(Cl)cc1,7.08 µM (active)
3,O=C(/C=C/Sc1ccccc1)c1ccccc1,11.2 µM (active)
4,O=C(COC(=O)c1ccc(O)cc1O)Nc1ccc2ccccc2c1,inactive
5,O=C(c1ccco1)N1CCN(C(=O)C2CCCc3c2[nH]c2ccc(Cl)cc32)CC1 (centres undefined),12.6 µM (active)
6,CCC1CCCCN1CCCNC(=O)CNC(=O)c1nn(-c2ccc(OC)c(Cl)c2)c(=O)c2ccccc12 (centres undefined),6.31 µM (active)
7,Cc1nnc(N2CCCC(C(=O)NCc3cccc(F)c3)C2)c2nn(-c3ccccc3)c(C)c12 (centres undefined),12.6 µM (active)
8,CCCC(=O)N1CCN(c2ccc(NC(=O)c3ccc([N+](=O)[O-])o3)cc2Cl)CC1,8.91 µM (active)
9,O=C(COC(=O)c1ccc(F)c(S(=O)(=O)N2CCOCC2)c1)Nc1ccc2[nH]c(=O)[nH]c2c1,inactive
10,CC1C/C(=C/c2ccncc2)C(=O)/C(=C/c2ccncc2)C1 (centres undefined),3.55 µM (active)
11,CC1=NNC(=O)/C1=C\c1cn(-c2ccccc2)nc1-c1cccs1,5.62 µM (active)
12,CCCCN(CCCNC(=O)C1CCN(C(=O)c2cc3sccc3n2C)CC1)Cc1ccccc1,0.562 µM (active)
13,O=C(NC1C=CS(=O)(=O)C1)c1sc2ccccc2c1Cl (centres undefined),0.398 µM (active)
14,O=C(Nc1ccccc1)N1CCC(O)(c2cccc(C(F)(F)F)c2)CC1,12.6 µM (active)
15,O=C(CCc1ccccc1)NNC(=O)c1ccccn1,6.31 µM (active)
16,CC1CCCCN1C(=O)COC(=O)c1cccc(NS(=O)(=O)c2ccccc2)c1 (centres undefined),inactive
17,COc1cc2c(cc1OC)CN(C(=O)c1cc(C3CC3)nn1-c1ccccc1)CC2,12.6 µM (active)
18,COc1cc(-c2ccc(Nc3ccccc3C(=O)O)c(OC)c2)ccc1Nc1ccccc1C(=O)O,10 µM (active)
19,CC(C)CCSc1nc(N)c(C#N)cc1C#N,5.62 µM (active)
20,O=[N+]([O-])c1cccc(/C=C/c2nc[nH]c2[N+](=O)[O-])c1,3.98 µM (active)
21,O=C(COc1ccc(Br)cc1)Nc1cc(S(=O)(=O)N2CCCCC2)ccc1N1CCCCC1,3.98 µM (active)
22,Cc1[nH]c(=O)[nH]c(=O)c1S(=O)(=O)N1CCCC(C(=O)N2CCN(c3cccc(C(F)(F)F)c3)CC2)C1 (centres undefined),8.91 µM (active)
23,CCOc1ccc2c(c1)C(N(CCN1CCOCC1)C(=O)Nc1ccccc1)CC(C)(C)O2 (centres undefined),10 µM (active)
24,O=C(c1[nH]ncc1-c1cccc(Br)c1)C1CO1 (centres undefined),12.6 µM (active)

row,SMILES,Potency
1,O=C(c1ccc(OC2CCN(Cc3ccccc3OC(F)F)CC2)cc1)N1CCCC1,2.51 µM (active)
2,COc1ccc(-c2cc(CNC(=O)CCl)on2)cc1,1.41 µM (active)
3,CC(C)(C)NC(=O)[C@H]1CN(Cc2cccnc2)CCN1C[C@@H](O)C[C@@H](Cc1ccccc1)C(=O)N[C@H]1c2ccccc2C[C@H]1O,3.98 µM (active)
4,COc1ccc(-n2c(C)cc(C(=O)COC(=O)Cc3n[nH]c(=O)c4ccccc34)c2C)cc1,3.55 µM (active)
5,COc1ccccc1NC(=S)NCc1cccs1,inactive
6,CCOc1ccccc1Nc1nnc(SC(C)C(=O)Nc2nc(-c3ccccc3)cs2)s1 (centres undefined),15.8 µM (active)
7,CCOC(=O)C(=Cc1ccc(Br)cc1)C(=O)OCC,7.94 µM (active)
8,Cc1cccc(OCC(=O)NNc2c3ccccc3nc3ccccc23)c1,4.47 µM (active)
9,CCC/C(C#CCCN1C(=O)c2ccccc2C1=O)=C1/c2ccccc2C(=O)N1c1ccccc1,5.01 µM (active)
10,C/C(=N/OCO/N=C(\C)c1ccccc1)c1ccccc1,inactive
11,CC(C)(C)OC(=O)NCCCCCNC(=O)c1[nH]cnc1C(=O)Nc1nccs1,7.08 µM (active)
12,Cc1cnc(CNC(=O)c2ccc3oc(Cc4ccc(Cl)cc4)nc3c2)cn1,12.6 µM (active)
13,Cc1oc2c(c1C(=O)N1CCOCC1)C(=O)c1ccccc1C2=O,1.58 µM (active)
14,Cc1ccc(S(=O)(=O)N(Cc2ccccc2)c2ccccc2C(=O)Nc2ccccc2C(=O)NCc2ccco2)cc1,2.24 µM (active)
15,CN(Cc1nc2ccccc2c(=O)[nH]1)C(=O)c1cccc(S(=O)(=O)N2CCc3ccccc32)c1,11.2 µM (active)
16,CCCNC(=O)c1nnsc1S(=O)(=O)c1ccc(Cl)cc1,inactive
17,COC(=O)CCC(=O)OC1(C)C(=O)C=C2C=C(C3CC3)N(CCCOC(C)C)C=C2C1=O (centres undefined),1.12 µM (active)
18,O=C(CCN1C(=O)/C(=C/c2ccccc2Cl)SC1=S)N1CCOCC1,10 µM (active)
19,O=C(CNC(=O)c1cccc(F)c1)N/N=C/c1ccc([N+](=O)[O-])s1,inactive
20,CCOc1ccccc1OCCC(=O)N1CCN(S(=O)(=O)c2ccccc2[N+](=O)[O-])CC1,11.2 µM (active)
21,Cc1cc(C(=O)N(C)CC2CCCN(CCc3ccc(F)cc3)C2)c(C)o1 (centres undefined),14.1 µM (active)
22,CCOc1ccc2c(c1)C(c1ccccc1)=NNC(c1ccccc1)=N2,10 µM (active)
23,NNc1nc(-c2ccccc2Cl)c2cc(Br)ccc2n1,11.2 µM (active)
24,Cc1nn(Cc2ccccc2Cl)c(C)c1C(=O)Nc1nnc(C2CC2)s1,11.2 µM (active)

row,SMILES,Potency
1,CC1CCCN(c2ccc(F)cc2N)C1 (centres undefined),8.91 µM (active)
2,CCOC(=O)C(C)Sc1cc(CS(=O)(=O)c2ccccc2)nc(-c2ccccc2)n1 (centres undefined),12.6 µM (active)
3,CC1(C)Cc2c(ccc3ccccc23)C(c2cc3ccccc3oc2=O)=N1,4.47 µM (active)
4,COc1cc2c(cc1OC)CN(CC(=O)Nc1ccc(S(=O)(=O)N3CCCC3)cc1)CC2,15.8 µM (active)
5,COc1cnc(-c2ccccn2)nc1Oc1ccc(C(C)(C)C)cc1,2.51 µM (active)
6,O=C(CCCO)NNc1c2ccccc2nc2ccccc12,6.31 µM (active)
7,COc1ccc(-c2nc(N3CCN(C)CC3)sc2-c2ccc(OC)cc2)cc1,12.6 µM (active)
8,S=c1nc2c(n[nH]1)c1ccccc1n2CCc1ccccc1,12.6 µM (active)
9,CSc1ccccc1OCc1cc(C(=O)NCCn2ccnc2C)no1,inactive
10,COc1ccc(N(C)S(=O)(=O)c2cccc(C(=O)NCc3ccc(C)cc3)c2)cc1,14.1 µM (active)
11,COc1cc([N+](=O)[O-])c(OC)cc1SCc1n[nH]c(=S)n1-c1ccc(F)cc1,15.8 µM (active)
12,COc1cc(O)cc(O)c1C(=O)/C=C/c1ccccc1,11.2 µM (active)
13,O=C(c1cccc(S(=O)(=O)N2CCc3ccccc32)c1)N1CCN(c2ccccc2)CC1,11.2 µM (active)
14,CCCCNC(=O)c1onc(CSc2cc(C)ccc2C)c1C(=O)O,inactive
15,CN(C)c1ccc(S(=O)(=O)N2CCCCC2)cc1NC(=O)C1=NN(c2ccccc2)C(=O)CC1,3.55 µM (active)
16,c1ccc(SCc2cn(C[C@H]3CC[C@@H]([C@@H]4CC[C@H](Cn5cc(CSc6ccccc6)nn5)O4)O3)nn2)cc1,11.2 µM (active)
17,Cc1[nH]c(=O)c(C(=O)/C=C/c2ccccc2)c2c1CCCC2,4.47 µM (active)
18,COc1ccc(NC(=O)c2c(-c3c(Cl)cccc3Cl)noc2C)c(OC)c1,2.24 µM (active)
19,C/C(=N\NC(=S)NCC(C)(C)C)c1cc(F)cc(F)c1O,11.2 µM (active)
20,COc1ccc(NC(=O)c2ccc(CN3CCN(c4ccccc4)CC3)cc2)cc1OC,12.6 µM (active)
21,COc1ccc(C(=O)CC(SCC(NC(C)=O)C(=O)O)c2ccc(Cl)cc2)cc1OC (centres undefined),11.2 µM (active)
22,Cc1ccc(/C=C/C(=O)NC(C)c2ccccc2)cc1 (centres undefined),11.2 µM (active)
23,CN(C)c1ccc(CNc2ncnc3sccc23)cc1,inactive
24,COc1cccc(CN(C)CC2CCCN(CCc3ccc(Cl)cc3)C2)c1OC (centres undefined),2.82 µM (active)

row,SMILES,Potency
1,CCNc1ccc(Br)cc(C(=O)/C=C/c2c(Cl)cccc2Cl)c1=O,7.08 µM (active)
2,CCC(CC)N1CCN(Cc2nc3ccc([N+](=O)[O-])cc3c(=O)n2-c2ccccc2F)CC1,inactive
3,CCOc1ccc(/C=C/C(=O)NCCc2ccc(OC)c(OC)c2)cc1,15.8 µM (active)
4,COc1cccc(NC(=O)CSc2nc3n[nH]c(C)c3c(=N)n2-c2cccc(OC)c2)c1,6.31 µM (active)
5,COc1ccccc1-c1cc(C(=O)N/N=C/c2cccs2)c2ccccc2n1,6.31 µM (active)
6,COC(=O)c1c(-c2ccccc2)csc1NC(=O)c1c(-c2ccccc2)noc1C,14.1 µM (active)
7,CCOC(=O)CN1C(=O)/C(=C/c2c(F)cccc2Cl)Oc2ccccc21,12.6 µM (active)
8,O=S(=O)(c1ccc(F)cc1)N1CCc2ccccc2C1,12.6 µM (active)
9,O=C(CCN1C(=O)/C(=C/c2ccccc2)SC1=S)N[C@@H](CO)Cc1ccccc1,12.6 µM (active)
10,O=C(CN(c1ccc2c(c1)OCCO2)S(=O)(=O)c1ccccc1)NCc1ccc(Cl)cc1,12.6 µM (active)
11,CCc1ccc(OCCNC(=O)c2ccccc2SCc2ccccc2)cc1,12.6 µM (active)
12,Cc1ccc(-n2nnnc2SCC(=O)Nc2ccccc2-c2ccccc2)cc1C,inactive
13,CCCC(=O)N1CCN(c2ccc(NC(=O)c3ccc([N+](=O)[O-])o3)cc2)CC1,6.31 µM (active)
14,CN(CCNC(=O)c1ccc(CS(=O)(=O)c2ccc(Br)cc2)o1)CCc1ccccc1,2 µM (active)
15,COc1ccc(S(=O)(=O)N2CCC(C(=O)Nc3ccccc3N3CCCCC3)CC2)cc1OC,7.94 µM (active)
16,Cc1ccc(N2C(=O)N3[C@H](c4ccc(F)cc4)[C@@H]4C(=O)N(C5CCCCC5)C(=O)[C@@H]4[C@]3(Cc3ccccc3)C2=O)cc1,5.62 µM (active)
17,CCCCc1nc2cc(C(=O)N3CCN(c4nc(C)cnc4C)CC3)ccc2o1,10 µM (active)
18,CC(C)(C)OC(=O)CNC(=O)c1[nH]cnc1C(=O)NC1CCN(C(=O)OC(C)(C)C)CC1,12.6 µM (active)
19,CCCOc1ccccc1/C=C1\SC(N2CCCCC2)=NC1=O,0.891 µM (active)
20,CCCc1c(NC(=O)Nc2ccc(F)cc2)cnn1-c1ccccc1,11.2 µM (active)
21,CCCCCCCNC(=O)C1(CC2CC(c3ccc(Cl)cc3)=NO2)CCN(C(=O)C2CCCC2)CC1 (centres undefined),10 µM (active)
22,O=C(O)CCCN1C(=O)/C(=C\C(Cl)=C\c2ccccc2)SC1=S,5.01 µM (active)
